An excerpt weighted towards active compounds, which were near 0.47% of everything screened.
AID inhibitor = Primary qHTS assay for inhibitors of Activation Induced Cytidine Deaminase (AID): AID signal; Potency, µM (titrated, usually from 115 µM), actives largely listed as inhibitors; 0.32% of 91,000 active; AID deamination FRET fluorescence, UDG-coupled, 4 h; Single-stranded DNA cytosine deaminase (Homo sapiens), Q9GZX7; further: nearly all actives have a fitted effect of over 25% in size
Target sequence (Q9GZX7 whole entry, looked up): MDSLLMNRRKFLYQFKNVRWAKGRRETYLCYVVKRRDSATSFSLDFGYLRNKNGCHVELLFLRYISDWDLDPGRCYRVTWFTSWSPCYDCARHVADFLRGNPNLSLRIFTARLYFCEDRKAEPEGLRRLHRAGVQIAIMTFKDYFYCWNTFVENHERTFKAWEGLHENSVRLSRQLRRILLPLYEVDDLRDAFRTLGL
UDG counterscr = Primary qHTS assay for inhibitors of Activation Induced Cytidine Deaminase (AID): UDG Counterscreen signal; Uracil-DNA glycosylase; FRET deamination/UDG coupled assay, UDG read, 4 h; Potency, µM (top dose mostly 115 µM), hits mostly inhibitors; 0.14% of 91,000 active; AID 1347430, 2020; further: nearly all actives have a fitted effect of over 65% in size
Large screens that a line does not name were inactive. The call rests on the fitted dose curve; in most records, active means well fitted curve in the direction sought with a large enough effect; inconclusive means small, poorly fitted or top-dose-only effect, or another doubt; inactive means no such curve, though single readings can be large; an effect the other way counts as inactive or inconclusive.

CCc1nn2c(=O)cc(COC(=O)c3ccc(NC(=O)C4CCCCC4)cc3)nc2s1	none
Cc1noc2ncnc(Nc3ccc(F)cc3)c12	none
COc1ccc(Br)cc1CNC(=O)c1cnc2sc(N3CCCCCC3)nn2c1=O	AID inhibitor 18µM
Cc1ccc(Cl)cc1N1CCN(C(=O)C2CCN(Cc3nc(-c4ccc(Cl)cc4)oc3C)CC2)CC1	AID inhibitor inconclusive, UDG counterscr 89.1µM
O=C(Nc1nonc1-c1ccc2c(c1)CCCC2)c1cc(=O)c2ccc(Br)cc2o1	AID inhibitor 20µM
COc1ccc(C(=O)Nc2nc3c(s2)CCc2cc(OC)ccc2-3)cc1	UDG counterscr 79µM
CN(C)c1ccc(C(=O)NCc2ccc3c(c2)CCN3C(=O)c2ccccc2)cc1	UDG counterscr 79.4µM
Cc1ccc(C)c(N(C)C(=O)C2CCN(c3ncnc4c3nc3n4CCCCC3)CC2)c1	AID inhibitor 79.4µM
CCCCc1ccc(NC(=O)CC2CCCCC2)cc1	none
COCCCNC(=O)c1oc2c(c1C)-c1nn(Cc3ccc(Cl)cc3)cc1CC2	none
Cc1ccc(/C=N/NC(=O)c2csc3ccccc23)s1	none
Cn1nc(-c2ccc(OCC(=O)N3CCOCC3)cc2)c2ccccc2c1=O	none
CCOc1ccc(S(=O)(=O)/C=C2\NCCc3cc(OC)c(OC)cc32)cc1	none
CCOc1ccc(CCNC(=O)c2cc3c(-c4ccc(OC)c(OC)c4)nn(C)c3s2)cc1OCC	AID inhibitor inconclusive, UDG counterscr 79.4µM
Cc1ccc(CC(=O)N(Cc2nc(-c3ccccc3)no2)C2CCCCC2)cc1	UDG counterscr 79µM
Cc1nn(-c2ccccc2)c(OC(=O)C(C)C)c1Sc1ccc(Cl)cc1	AID inhibitor inconclusive
C=CCSc1nnc(NC(=O)c2cc(=O)c3ccc(Br)cc3o2)s1	none
Cc1ccc(CSC2=Nc3ccccc3C3=NC(CCC(=O)NCc4cccs4)C(=O)N23)cc1 (stereo unspecified)	AID inhibitor 89µM
COC(=O)CSc1nc2c(c(-c3cccs3)c1C#N)CCCC2	none
COc1cc(/C=C(\C#N)C(=O)Nc2nnc(C(F)(F)F)s2)ccc1OCc1ccc(C(F)(F)F)cc1C(F)(F)F	AID inhibitor 50µM
O=C(CCN1CCC(c2ccccc2)C1)c1cccc2ccccc12 (stereo unspecified)	none
COc1ccc2c(c1)Cc1sc(NC(=O)c3ccc(Cl)cc3)nc1-2	AID inhibitor 32µM
Cc1cc(N(CCO)Cc2ccccc2)n2nc(-c3ccc(C(C)(C)C)cc3)nc2n1	none
COc1ccccc1/C=C/C(=O)Oc1c(C)ccc(C)c1C	none
COc1ccc(-c2nn3c(-c4ccc(C(C)(C)C)cc4)nnc3s2)cc1OC	AID inhibitor inconclusive
Cc1ccc(Cl)cc1N1CCN(CCCNC(=O)c2ccc3nc(N4CCCCC4)sc3c2)CC1	AID inhibitor inconclusive
CCOc1ccc2c(c1)C(NC(C)=O)C(=O)N2CCOc1ccccc1 (stereo unspecified)	none
O=C1CCCC2=C1C(c1ccc(C(F)(F)F)cc1)C1=C(N2)c2ccccc2C1=O (stereo unspecified)	none
COCCCNC(=O)c1oc2c(c1C)-c1nn(Cc3cccc(Cl)c3)cc1CC2	AID inhibitor 89µM
COc1ccccc1NC(=O)CSC1=Nc2ccccc2C2=NC(CC(=O)NCCc3ccccc3)C(=O)N12 (stereo unspecified)	none
CCOCCCn1c(=N)c(C(=O)NC(C)c2ccccc2)cc2c(=O)n3cccc(C)c3nc21 (stereo unspecified)	AID inhibitor 22.4µM
CN1CCN(CCNC(=O)c2cnn(-c3cccc(Cl)c3)c2C2CCN(C(=O)OC(C)(C)C)CC2)CC1	none
O=c1n(Cc2cccc(F)c2)c2ccccc2c2nc(-c3ccccc3)nn12	none
COc1ccc2ccccc2c1C=C(C#N)c1ccccn1	none
Cc1c(-c2cccc3ccccc23)c(=O)oc2ccc(Br)cc12	none
Cc1cc(NC(=O)CCN2CCN(Cc3cccc4ccccc34)CC2)ccc1Br	AID inhibitor inconclusive, UDG counterscr 89µM
COc1cccc(/C=C/c2nc(C#N)c(NCc3ccco3)o2)c1	none
CC(C)(C)OC(=O)N1CCC(c2c(C(=O)N3CCN(c4ccccc4F)CC3)cnn2-c2ccccc2Cl)CC1	AID inhibitor 50µM, UDG counterscr inconclusive
CCCCNC(=O)C1CCCN(Cc2nc(-c3ccc(Cl)cc3)oc2C)C1 (stereo unspecified)	UDG counterscr inconclusive
COc1cccc(/C=C(\C#N)c2nc3ccccc3c(=O)[nH]2)c1OC	none
Cc1ccc(C(=O)c2cn(Cc3ccccc3F)c3cc4c(cc3c2=O)OCCO4)cc1	AID inhibitor inconclusive
CCN(Cc1nc2ccccc2c(=O)[nH]1)C(=O)Cc1csc(-c2c(Cl)cccc2Cl)n1	none
CCc1cccc(C)c1Nc1c(-c2cccs2)nc2ncccn12	AID inhibitor inconclusive
CCOC(=O)C1=C(C)NC(=O)NC1c1cn(-c2ccccc2)nc1-c1ccc(OC(C)C)cc1 (stereo unspecified)	AID inhibitor 28µM
Oc1ccc(N=Cc2ccccc2OCc2ccccc2)cc1	AID inhibitor 14.1µM, UDG counterscr inconclusive
Cc1ccc(C)c(-c2csc(Nc3ccc(S(=O)(=O)Nc4nc(C)cc(C)n4)cc3)n2)c1	AID inhibitor inconclusive, UDG counterscr 89µM
CN(C)C(=O)/C=C/c1ccc(-c2ccccc2F)o1	none
CCCCC1CCC(C(=O)N2CC(=O)Nc3ccc(F)cc3C2c2ccc(F)cc2)CC1 (stereo unspecified)	AID inhibitor 35µM
O=C(O)c1ccc(-c2ccco2)cc1	none
CC(C)(C)c1ccc(C(=O)NCC(c2cccs2)S(=O)(=O)c2ccc(F)cc2)cc1 (stereo unspecified)	UDG counterscr 79.4µM
Cc1ccc(N(C)C(=O)c2cc(-c3ccco3)nc3ccccc23)cc1	none
COc1ccc(Nc2nc(Nc3ccc(F)cc3)nc3nccnc23)cc1	AID inhibitor 25.1µM
CC1CCN(S(=O)(=O)c2cn(CC(=O)Nc3cccc(-c4ccno4)c3)cn2)CC1	none
COc1ccc2c(c1)Cc1sc(NC(=O)c3cccc(Cl)c3)nc1-2	none
COc1cccc(C(=O)N2CCN(c3oc(-c4cccs4)nc3C#N)CC2)c1	none
Cc1cc(C)cc(OCC(=O)N(Cc2cccs2)c2ccc(Cl)cc2)c1	AID inhibitor 22µM
O=c1c2ccccc2c(-c2ccccc2)nn1-c1cc(N2CCNCC2)ccc1[N+](=O)[O-]	none
COc1ccc(CCN2CCC(CNC(=O)c3cnn(-c4ccccc4)c3C3CCN(C(=O)OC(C)(C)C)CC3)CC2)cc1	AID inhibitor inconclusive
CC(=O)N1CCc2c(sc3c2c(=O)n(Cc2ccccc2)c(=O)n3Cc2ccccc2F)C1	AID inhibitor inconclusive
CCOc1ccc(-c2nc3cc(NC(=O)c4cccc(C)c4)ccc3o2)cc1	none
CCOCCCNC(=O)Cn1cc2c(n1)-c1c(oc(C(=O)N3CCCC3)c1C)CC2	AID inhibitor 79µM, UDG counterscr inconclusive
CCCN(CCC)CC(O)Cn1cc(/C=C/C(=O)c2ccc(OCC)cc2)c2ccccc21 (stereo unspecified)	AID inhibitor 35µM
CCCCCC(C)NCc1sccc1C (stereo unspecified)	none
Cc1ccc(-c2csc(Nc3ccc(S(=O)(=O)Nc4nc(C)cc(C)n4)cc3)n2)cc1	UDG counterscr inconclusive

Compound activity as filed in PubChem BioAssay.
